Assay results from PubChem BioAssay (NCI).
The panel holds about 79,000 compounds, 15% with a hit somewhere; the sample as a whole holds those more often. The source made the active and inactive calls. Rule as the data show it: active = growth inhibition above about 70%; inactive = the rest.

Test: NCI Yeast Anticancer Drug Screen. Data for the rad14 strain (AID 159);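 also: 0% = growth of vehicle-treated control cultures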
Conditions: S. cerevisiae rad14 strain growth inhibition; at 33.0 µM; hits give high values
Method in brief: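 Readout: yeast growth inhibition, referenced to vehicle-only cultures. Strain bears a defined alteration in DNA damage repair.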

Row | SMILES | growth inhibition
1 | CC(CN(C)C)C(=O)/C=C/c1ccc(Cl)c(Cl)c1 (configuration not stated) | 50% (inactive)
2 | CCCCCCNCCCNc1c2cc(OC)ccc2nc2cccc([N+](=O)[O-])c12 | 99% (active)
3 | NC(=S)N1N=C2c3ccccc3CC[C@H]2[C@@H]1c1ccc(Cl)cc1 | -3% (inactive)
4 | C/C(=N/NC(=S)Nc1ccccc1C)c1ccccn1 | -14% (inactive)
5 | O=C1/C(=C/c2ccc(Cl)c(Cl)c2)CNC/C1=C\c1ccc(Cl)c(Cl)c1 | 52% (inactive)
6 | CC(C)OP(=O)(OC(C)C)C(=NCCO)NNc1ccc([N+](=O)[O-])cc1 | 3% (inactive)
7 | N#CCC(=O)N/N=C(\c1ccccc1)C(c1ccccc1)C1(O)C(=O)Nc2c(Cl)ccc(Cl)c21 (configuration not stated) | 27% (inactive)
8 | CC(C)(CN1CCCCC1)C(=O)CC(SCCS(=O)(=O)O)c1ccccc1 (configuration not stated) | 31% (inactive)
9 | COC1=CCC23C(=O)C=CC(=O)C2(C1)C(=O)c1ccccc1C3=O (configuration not stated) | 50% (inactive)
10 | CCCCN(CCCC)c1ccc(N=Nc2ccc(S(=O)(=O)O)cc2)cc1 | 97% (active)
11 | c1ccc2nc3c(nc2c1)sc1ccccc13 | 39% (inactive)
12 | O=C1c2ccccc2-c2ccc(N=Cc3ccccc3)cc21 | 18% (inactive)
13 | CNC(=S)N/N=C(/C)CCC/C(C)=N/NC(=S)NC | 61% (inactive)
14 | Nc1ccc(/C=C/c2ccc3cccnc3c2)cc1 | 13% (inactive)
15 | COc1ccc2c3c1OC(C)C31CC(=O)CCC1CC2 (configuration not stated) | 1% (inactive)
16 | CCOC(=O)Nc1ccc(C)c(NC(=O)OCC)c1 | 15% (inactive)
17 | CCN(CC)CCNc1ccc2nc(C)n3c4ccc(OC)cc4c(=O)c1c23 | 30% (inactive)
